Consider 7 compounds from PubChem BioAssay (Tox21).

Experiment [1] can be described thus: qHTS assay to identify small molecule antagonists of the glucocorticoid receptor (GR) signaling pathway - cell viability counter screen (AID 720693). Note: nearly all actives have a fitted effect of over 55% in size. Note: potency is the fitted concentration of half-maximal effect. For orientation: qHTS replaces the single test concentration by a dilution series.
Experiment [2] in a line: qHTS assay for identifying genotoxic compounds that show differential cytotoxicity against isogenic chicken DT40 cell lines with known DNA damage response pathways - wild type cell line (AID 743012). Note: nearly all actives have a fitted effect of over 60% in size. Note: potency is the fitted concentration of half-maximal effect. Summed up: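 CellTiter-Glo luminescence readout of viability in wild type DT40 cells after 40 h compound exposure at 37 C/5% CO2; 300 cells/well; reagent incubated 30 min at room temperature before reading.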

Experiment [3] can be described thus: qHTS assay for identifying genotoxic compounds that show differential cytotoxicity against isogenic chicken DT40 cell lines with known DNA damage response pathways - Rev3 mutant cell line (AID 743014). Note: nearly all actives have a fitted effect of over 55% in size. Note: potency is the fitted concentration of half-maximal effect.
Experiment [4] in a line: qHTS assay for identifying genotoxic compounds that show differential cytotoxicity against isogenic chicken DT40 cell lines with known DNA damage response pathways - Rad54/Ku70 mutant cell line (AID 743015). Note: nearly all actives have a fitted effect of over 60% in size. Note: potency is the fitted concentration of half-maximal effect.
The nature of experiment [5]: qHTS assay to identify small molecule antagonists of the androgen receptor (AR) signaling pathway - cell viability counter screen (AID 743033; note: nearly all actives have a fitted effect of over 45% in size; note: potency is the fitted concentration of half-maximal effect).
In experiment [6] the target is Androgen receptor (Homo sapiens) (UniProt P10275). The experiment is described as follows: qHTS assay to identify small molecule antagonists of the androgen receptor (AR) signaling pathway (AID 743035; active = well fitted inhibition curve with a large enough effect in the signal ratio in the repeat runs, not every such curve was filed as active; inconclusive = weak or mixed curves, or effect the other way; inactive = no such curve, though single readings can be large or run the other way; the % refers to the signal ratio; note: potency is the fitted concentration of half-maximal effect). Put shortly:
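AR-bla HEK293 reporter cells; 4 h settle at 37C/5% CO2; compound + R1881 agonist, 16 h at 37C; LiveBLAzer B/G FRET substrate 2 h RT; fluorescence intensity read. qHTS format.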

Experiment [7] shares this target. Nature of the experiment: qHTS assay to identify small molecule agonists of the androgen receptor (AR) signaling pathway (AID 743036; active = well fitted activation curve with a large enough effect in the signal ratio in the repeat runs, with a control signal flat, not every such curve was filed as active; inconclusive = weak or mixed curves, or effect the other way; inactive = no such curve, though single readings can be large or run the other way; the % refers to the signal ratio). Summed up:
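Quantitative HTS of the Tox21 10K library in HEK293 cells bearing a stably integrated UAS-controlled beta-lactamase reporter. Compound exposure lasted 16 h at 37C. Reporter activity was detected by FRET substrate fluorescence after 2 h at room temperature.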

Experiment [8] has the same target. The experiment is described as follows: qHTS assay to identify small molecule agonists of the androgen receptor (AR) signaling pathway using the MDA cell line (AID 743040; note: nearly all actives have a fitted effect of over 20% in size). Put shortly: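 Luciferase read-out, ONE-Glo, 30 min RT. Cells: MDA-kb2 AR-luc, MMTV promoter with AR and GR response elements. Compound exposure 16 h, 37C, 0% CO2, after 5 h pre-incubation. qHTS agonist mode.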

Experiment [9] is described as follows: qHTS assay to identify small molecule antagonists of the androgen receptor (AR) signaling pathway using the MDA cell line - cell viability counter screen (AID 743041; note: nearly all actives have a fitted effect of over 45% in size; note: potency is the fitted concentration of half-maximal effect). Put shortly:
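Cytotoxicity counter screen: MDA-kb2 AR-luc cells, compound + R1881, 16 h, 37C, 0% CO2; CellTiter-Fluor added at 15.5 h, fluorescence read after 30 min.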

The target in experiment [10] is Androgen receptor (Homo sapiens) (UniProt P10275). Nature of the experiment: qHTS assay to identify small molecule antagonists of the androgen receptor (AR) signaling pathway using the MDA cell line (AID 743042; note: nearly all actives have a fitted effect of over 55% in size; note: potency is the fitted concentration of half-maximal effect). Put shortly:
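MDA-kb2 breast carcinoma cells carrying MMTV-luciferase (AR/GR responsive) were co-treated with compounds and the agonist R1881 for 16 h at 37C. Inhibition read as ONE-Glo luminescence; CellTiter-Fluor fluorescence measured in parallel for cytotoxicity.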

A short description of experiment [11]: qHTS assay to identify small molecule antagonists of the thyroid receptor (TR) signaling pathway - cell viability counter screen (AID 743064). Note: nearly all actives have a fitted effect of over 50% in size. Note: potency is the fitted concentration of half-maximal effect. Put shortly: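 Rat GH3 pituitary tumor cells stably expressing two TR response elements driving luciferase were plated, rested 4 h, then dosed with library compounds and T3 (1 nM final). After 23.5 h at 37 °C, CellTiter-Fluor was added for 30 min and fluorescence recorded.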

Experiment [12] has as its target Estrogen receptor (Homo sapiens) (UniProt P03372). The experiment is described as follows: qHTS assay to identify small molecule antagonists of the estrogen receptor alpha (ER-alpha) signaling pathway (AID 743069; active = well fitted curve in the direction sought with a large enough effect in the signal ratio in the repeat runs, not every such curve was filed as active; inconclusive = weak or mixed curves, or effect the other way; inactive = no such curve, though single readings can be large or run the other way; the % refers to the signal ratio; note: potency is the fitted concentration of half-maximal effect). Put shortly: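 Beta-lactamase FRET fluorescence is read after 2 hr at room temperature with LiveBLAzer B/G substrate. Before that, ER-alpha-bla HEK293 cells sit 4 hr after plating, then receive compound plus 17beta-estradiol and incubate 18 hr at 37C.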

Experiment [13] can be described thus: qHTS assay to identify small molecule antagonists of the estrogen receptor alpha (ER-alpha) signaling pathway - cell viability counter screen (AID 743074; calls by dose curve;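 note: HEK293 cells carrying ER-alpha-UAS-bla reporter stimulated with 17beta-estradiol; nearly all actives have a fitted effect of over 45% in size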; note: potency is the fitted concentration of half-maximal effect).
For experiment [14], the target named is Estrogen receptor (Homo sapiens) (UniProt P03372). Nature of the experiment: qHTS assay to identify small molecule agonists of the estrogen receptor alpha (ER-alpha) signaling pathway (AID 743075; calls by dose curve;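 note: HEK293 GripTite cells with ER-alpha and UAS-driven beta-lactamase reporter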; note: potency is the fitted concentration of half-maximal effect).
Experiment [15] has the same target. The experiment is described as follows: qHTS assay to identify small molecule agonists of the estrogen receptor alpha (ER-alpha) signaling pathway using the BG1 cell line (AID 743079). Note: nearly all actives have a fitted effect of over 20% in size.
A short description of experiment [16]: qHTS assay to identify small molecule antagonists of the estrogen receptor alpha (ER-alpha) signaling pathway using the BG1 cell line (AID 743080; calls by dose curve;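 note: BG1 cells stimulated with 17beta-estradiol alongside compound; nearly all actives have a fitted effect of over 25% in size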; note: potency is the fitted concentration of half-maximal effect). Summed up:
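BG1-Luc-4E2 cells (endogenous full-length ER-alpha, 4xERE luciferase) hormone-starved 5 days in charcoal-stripped FBS, plated 4,000/well for 24 h, then compound plus 17beta-estradiol for 21.5 h at 37 C; ONE-Glo luminescence read.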

Experiment [17] is described as follows: qHTS assay to identify small molecule antagonists of the estrogen receptor alpha (ER-alpha) signaling pathway using the BG1 cell line - cell viability counter screen (AID 743081).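 Note: compound given together with 17beta-estradiol as the ER stimulus; nearly all actives have a fitted effect of over 45% in size.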 Note: potency is the fitted concentration of half-maximal effect.
In another experiment the target is Aromatase (Homo sapiens) (UniProt P11511). Nature of the experiment: qHTS assay to identify aromatase inhibitors (AID 743083). Note: nearly all actives have a fitted effect of over 55% in size. Note: potency is the fitted concentration of half-maximal effect.
A short description of experiment [18]: qHTS assay to identify small molecule antagonists of the thyroid receptor (TR) signaling pathway (AID 743065). Note: nearly all actives have a fitted effect of over 55% in size. Note: potency is the fitted concentration of half-maximal effect. Put shortly:
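GH3.TRE-Luc rat pituitary cells (two TREs driving luciferase) were dosed with compound, then stimulated with 1 nM T3 (final) for 23.5 h at 37 C. ONE-Glo luminescence was the read-out, with CellTiter-Fluor fluorescence as the cytotoxicity counter-screen.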

The subject of experiment [19] is thyroid hormone receptor (rat, GH3 cells). Nature of the experiment: qHTS assay to identify small molecule agonists of the thyroid receptor (TR) signaling pathway (AID 743066; calls by dose curve).

Several values for one entry are separate records, joined by “and”; a condition that tells them apart may be missing. Equal values may be shown once. Some compounds were tested as several samples or in several runs, with calls that do not always agree. Activity calls are given as the source filed them. Unless noted, calls come from the whole dose curve; as a rule, active = well fitted curve in the direction sought with a large enough effect in the repeat runs; inconclusive = weak or mixed curves; inactive = no such curve, though single readings can be large; an effect the other way counts as inactive or inconclusive.

Chain of Androgen receptor (Homo sapiens) (P10275 whole entry, looked up): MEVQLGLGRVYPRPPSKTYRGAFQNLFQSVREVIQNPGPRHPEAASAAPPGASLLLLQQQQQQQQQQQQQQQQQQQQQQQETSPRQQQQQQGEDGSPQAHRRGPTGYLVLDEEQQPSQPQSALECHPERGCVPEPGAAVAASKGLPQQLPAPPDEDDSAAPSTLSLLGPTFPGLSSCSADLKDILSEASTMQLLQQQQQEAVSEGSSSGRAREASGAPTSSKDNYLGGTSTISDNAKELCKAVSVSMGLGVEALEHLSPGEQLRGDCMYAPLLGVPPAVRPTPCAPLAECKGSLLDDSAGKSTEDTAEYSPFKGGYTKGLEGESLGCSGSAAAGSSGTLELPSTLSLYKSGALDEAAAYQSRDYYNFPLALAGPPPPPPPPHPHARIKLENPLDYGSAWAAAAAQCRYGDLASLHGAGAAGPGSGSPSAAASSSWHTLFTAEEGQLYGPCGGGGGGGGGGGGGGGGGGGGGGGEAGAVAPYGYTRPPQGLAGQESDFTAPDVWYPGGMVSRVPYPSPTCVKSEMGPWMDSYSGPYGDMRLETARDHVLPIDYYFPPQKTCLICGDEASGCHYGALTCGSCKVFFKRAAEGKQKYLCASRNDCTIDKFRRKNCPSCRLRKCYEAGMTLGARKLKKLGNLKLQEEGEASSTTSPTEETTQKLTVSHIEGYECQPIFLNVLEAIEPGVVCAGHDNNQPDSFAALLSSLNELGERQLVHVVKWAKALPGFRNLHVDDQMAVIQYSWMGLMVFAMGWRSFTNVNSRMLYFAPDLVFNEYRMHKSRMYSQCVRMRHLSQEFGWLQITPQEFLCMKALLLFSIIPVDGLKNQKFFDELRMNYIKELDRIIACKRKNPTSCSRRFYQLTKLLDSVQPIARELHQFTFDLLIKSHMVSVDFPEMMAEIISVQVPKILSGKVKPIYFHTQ
Chain of Estrogen receptor (Homo sapiens) (P03372 whole entry, looked up): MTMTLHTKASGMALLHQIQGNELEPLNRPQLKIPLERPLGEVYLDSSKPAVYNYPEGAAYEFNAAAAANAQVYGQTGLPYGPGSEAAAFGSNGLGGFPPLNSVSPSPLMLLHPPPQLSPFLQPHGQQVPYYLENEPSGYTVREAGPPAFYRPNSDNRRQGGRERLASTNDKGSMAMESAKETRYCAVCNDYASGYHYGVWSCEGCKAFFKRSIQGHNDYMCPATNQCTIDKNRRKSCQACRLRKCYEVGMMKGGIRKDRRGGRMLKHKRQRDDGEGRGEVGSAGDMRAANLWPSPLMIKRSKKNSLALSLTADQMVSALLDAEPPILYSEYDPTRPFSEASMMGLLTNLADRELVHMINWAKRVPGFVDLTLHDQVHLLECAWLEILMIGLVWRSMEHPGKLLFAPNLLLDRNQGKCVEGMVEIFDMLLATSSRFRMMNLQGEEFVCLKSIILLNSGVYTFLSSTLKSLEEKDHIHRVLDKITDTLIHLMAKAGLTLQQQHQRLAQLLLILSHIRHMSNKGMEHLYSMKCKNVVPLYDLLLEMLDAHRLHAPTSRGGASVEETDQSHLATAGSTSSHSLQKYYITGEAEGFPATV
Chain of Aromatase (Homo sapiens) (P11511 whole entry, looked up): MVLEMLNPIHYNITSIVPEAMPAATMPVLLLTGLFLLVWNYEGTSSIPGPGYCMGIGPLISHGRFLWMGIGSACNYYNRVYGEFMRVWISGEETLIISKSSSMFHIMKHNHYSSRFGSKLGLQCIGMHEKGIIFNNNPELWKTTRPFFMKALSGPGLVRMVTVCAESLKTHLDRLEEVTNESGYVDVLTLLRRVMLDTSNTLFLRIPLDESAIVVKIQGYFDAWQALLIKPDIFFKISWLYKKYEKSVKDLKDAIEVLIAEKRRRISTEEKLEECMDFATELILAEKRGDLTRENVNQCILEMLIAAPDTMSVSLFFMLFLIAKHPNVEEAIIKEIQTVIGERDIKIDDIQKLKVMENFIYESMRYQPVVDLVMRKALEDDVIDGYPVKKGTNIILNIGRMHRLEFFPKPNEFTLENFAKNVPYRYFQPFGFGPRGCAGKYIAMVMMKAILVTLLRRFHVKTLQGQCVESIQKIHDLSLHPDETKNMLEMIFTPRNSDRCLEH

In the case of `Clc1sc(Cl)c(Cl)c1Cl`, the Potency result in [1], in experiment [2], in [3], in [4], in experiment [5] and in experiment [6] was “inactive” in each case. Besides, the Potency result in experiment [7], in [9], in experiment [10], in experiment [11], in experiment [12] and in [13] was “inactive” throughout. For the same compound, the Potency entry (in experiment [14]; in [15]; in experiment [16]; in [17]; with Aromatase (Homo sapiens)) was “inactive” throughout. Further, the compound was classed as inactive in [8].

With `CC(=O)[C@H]1CC[C@H]2[C@@H]3CCC4=CC(=O)CC[C@]4(C)[C@H]3CC[C@]12C`, the Potency in experiment [1] is 3.87 µM (active); in [2] it was 6.68 µM (active) and 13.6 µM (active) and 7.7 µM (active); in experiment [3], 9.44 µM (active) and 6.82 µM (active) and 6.86 µM (active); in experiment [4], 9.44 µM (active) and 12.1 µM (active) and 12.2 µM (active); in [5], “inactive and 43.6 µM (active)”; in [11], 60.8 µM (active). For the same compound, the Potency is 13.3 µM (active) and 21.6 µM (active) and 27.3 µM (active) in experiment [18]; “inactive and 54.2 µM (active) and 68.6 µM (active)” in experiment [16]. In addition, the Potency result in experiment [9], in experiment [12], in experiment [13], in experiment [14], in experiment [15] and in experiment [17] was “inactive” throughout. Moreover, the Potency entry in the experiment with Aromatase (Homo sapiens) was “inactive”. Also, the result in experiment [19] was inactive.

As to `CN(C)c1ccc(C(=C2C=CC(=[N+](C)C)C=C2)c2ccc(N(C)C)cc2)cc1`, the Potency in [1] was 6.01 µM (active) and 3.45 µM (active) and 9.77 µM (active); in experiment [2], 335 nM (active) and 542 nM (active) and 193 nM (active); in experiment [3], 473 nM (active) and 483 nM (active) and 243 nM (active); in experiment [4], 422 nM (active) and 483 nM (active) and 193 nM (active); in experiment [5], 1.69 µM (active) and 1.37 µM (active) and 347 nM (active); in experiment [6], 0.347 µM (active). Further, the Potency was 3.35 µM (active) and 7.66 µM (active) and 4.33 µM (active) in [9]; 2.37 µM (active) and 859 nM (active) and 864 nM (active) in [10]; 1.88 µM (active) and 859 nM (active) and 8.63 µM (active) in experiment [11]; 1.33 µM (active) and 431 nM (active) and 545 nM (active) in experiment [18]; 34.7 µM [cytotoxic] (active) in experiment [12]; 10.7 µM (active) and 8.67 µM (active) and 24.5 µM (active) in [13]. The Potency in [14] is 3.07 µM [inconclusive] (active); in experiment [16] it was 2.42 µM (active) and 3.86 µM (active); in [17], 13.3 µM (active) and 12.1 µM (active) and 24.3 µM (active); with Aromatase (Homo sapiens), 2.98 µM (active) and 608 nM (active) and 864 nM (active). For the same compound, the result in [8] was inactive.

For the compound `Cc1cc(-n2nc3ccc(Cl)cc3n2)c(O)c(C(C)(C)C)c1`, the Potency result in [1], in [2], in [3], in experiment [4], in [5] and in experiment [9] was “inactive” throughout. Further, the Potency entry in experiment [11], in experiment [18], in [13] and in experiment [17] was “inactive” each time. For the same compound, the call in experiment [19] was inactive.

As to `Nc1ccc(C(=O)O)c(O)c1`, the Potency result in experiment [1], in [2], in experiment [3], in experiment [4], in experiment [5] and in [6] was “inactive” each time. Further, the Potency result in experiment [7], in experiment [9], in experiment [10], in [11], in experiment [13] and in [17] was “inactive” each time. In addition, the Potency entry in the experiment with Aromatase (Homo sapiens) is “inactive”. Besides, the call in experiment [8] and in experiment [19] was inactive.

Regarding `O=[N+]([O-])c1cccc(C(F)(F)F)c1`, the Potency result in experiment [1], in experiment [2], in experiment [3], in experiment [4], in experiment [5] and in experiment [9] was “inactive” in each case. The Potency result in experiment [11], in experiment [18], in experiment [12], in experiment [13], in [14] and in [15] was “inactive” in each case. The Potency entry (in [16]; in [17]; with Aromatase (Homo sapiens)) was “inactive” throughout. In addition, the call in [19] was inactive.

As to `CCn1c2ccccc2c2cc([N+](=O)[O-])ccc21`, the Potency result in [1], in [5], in experiment [9], in experiment [11], in experiment [18] and in [12] was “inactive” each time. Moreover, the Potency result (in [13]; in [14]; in [15]; in experiment [16]; in experiment [17]; with Aromatase (Homo sapiens)) was “inactive” throughout. The Potency was 48.6 µM (active) in [2], 27.3 µM (active) in experiment [3] and 54.5 µM (active) in experiment [4]. In addition, in experiment [19], the result was inactive.
